# Data: PubChem BioAssay AID463173 (ICCB-Longwood Screening Facility, Harvard Medical School, 2010)
# The whole screen tested about 52,000 compounds, of which about 4,300 (8.3%) were called active. The sample holds actives, similar compounds and a random draw of the others, so the mix is not that of the screen. No stated cut-off is given here; in the data, active means survival mostly below about 52% (no sharp cut-off); inactive means mostly above about 56%.
# Test system: DeltatarO mutant
# Experiment: growth inhibition of S. aureus wild type versus tarO mutant, primary screen, teichoic acid synthesis inhibitors, RN4220, OD600 (AID 463173)
# Settings: OD600, 18 h, hits give low values, screened at 18.75 µg/mL (by protocol)
row,Structure (SMILES),survival
1,CCOc1nc(-c2ccc(C)cc2)ccc1-c1noc(-c2ccccc2F)n1,54% (inactive)
2,Cc1ccc(CN(C(=O)COc2ccc([N+](=O)[O-])cc2)c2ccccn2)cc1,49% (inactive)
3,Cc1ccccc1NS(=O)(=O)c1ccc2[nH]cc(C(=O)NC(C)c3ccccc3)c(=O)c2c1 (centres undefined),90% (inactive)
4,CCOc1ccc(CNCc2c(C(=O)O)c(C)n(Cc3c(F)cccc3Cl)c2C)cc1OC,56% (inactive)
5,Cc1cccc(C)c1Nc1c(-c2ccsc2)nc2ccccn12,43% (inactive)
6,c1cn(CCCNc2ncnc3sc4c(c23)CCCCC4)cn1,65% (inactive)
7,CCOC(=O)c1c(C)oc2ncnc(N3CCN(c4ccccc4)CC3)c12,89% (inactive)
8,CCc1ccccc1NC(=O)CCC(=O)N1CC(C)Oc2ccc(C)cc21 (centres undefined),62% (inactive)
9,Cc1ccc(CCNC(=O)c2cc(C)nc3c2c(C)nn3-c2ccc(C)cc2)cc1,25% (active)
10,COc1cccc(NC(=O)CCNS(=O)(=O)c2ccc3c(c2)oc(=O)n3C)c1,90% (inactive)
11,CCS(=O)(=O)c1ccccc1C(=O)N1CCN(c2nc3ccccc3s2)CC1,55% (inactive)
12,Cc1nc2cc(-c3cccc(F)c3)nn2c(C)c1CCC(=O)N1CCN(c2ccc(F)cc2)CC1,56% (inactive)
13,Cc1ccc(CSc2cn(CCNC(=O)c3cccs3)c3ccccc23)cc1,58% (inactive)
14,CN1C(=O)/C(=C2/SC(=S)N(c3cccc(O)c3)C2=O)c2ccccc21,54% (inactive)
15,COc1ccc(S(=O)(=O)NCCc2cn3ccsc3n2)cc1OC,-1% (active)
16,COc1ccc2c(c1)Cc1sc(NC(=O)c3ccccc3Br)nc1-2,63% (inactive)
17,O=C(Nc1ccc2c(c1)N(C1CCCC1)C(=O)c1ccccc1S2)c1ccccc1,60% (inactive)
18,O=C(CSc1nnc2scc(-c3ccc(Cl)cc3)n12)Nc1cccc(C(F)(F)F)c1,58% (inactive)
19,CCOC(=O)C1CCCN(c2c(C(=O)c3ccc(C)cc3)cnc3ccc(OCC)cc23)C1 (centres undefined),10% (active)
20,Clc1ccc2nc(Nc3ccccc3Cl)nc(-c3ccccc3)c2c1,75% (inactive)
21,Cc1ccccc1-c1noc(-c2ccccc2OCC(=O)Nc2cccc([N+](=O)[O-])c2)n1,51% (inactive)
22,COc1ccc(NC(=O)C(NC(=O)/C=C\c2ccc3c(c2)OCO3)c2ccc(OC)cc2)cc1 (centres undefined),61% (inactive)
23,CCN(CC)C(=O)C1CCN(Cc2ccccc2F)CC1,99% (inactive)
24,O=C1C(=O)N(C2CCN(C(=O)c3ccc(Cl)cc3)CC2)CCN1Cc1ccc(F)cc1,78% (inactive)

row,Structure (SMILES),survival
1,CCc1ccc(-n2nc(CO)c(C(=O)NCCOC)n2)cc1,56% (inactive)
2,Cc1ccc2cccc(NC(=O)c3ccc(-c4cccc(Cl)c4)o3)c2n1,49% (active)
3,CCC(C(=O)Nc1cc(C)ccc1OC)n1nnc(C(=O)OC)c1C(=O)OC (centres undefined),94% (inactive)
4,CC1CCN(S(=O)(=O)c2cccc(C(=O)N(C)C3(C)CCS(=O)(=O)C3)c2)CC1 (centres undefined),75% (inactive)
5,Cc1ccc2nc(-c3ccsc3)c(Nc3ccc(C(C)C)cc3)n2c1,124% (inactive)
6,COc1ccc(OCCCn2c(=O)oc3ccc(C)cc32)cc1,39% (inactive)
7,CCC(=O)N(Cc1cc(=O)[nH]c2ccccc12)C1CCCCC1,69% (inactive)
8,CCCC1=Nc2cc(C(=O)NC3CCCCC3)ccc2Sc2ccc(C)cc21,94% (inactive)
9,Cn1c(=O)oc2cc(S(=O)(=O)N3CCC(C(=O)NCc4ccccc4Cl)CC3)ccc21,125% (inactive)
10,CCOc1cccc(C(=O)Nc2ccc(Cl)cn2)c1,72% (inactive)
11,COc1ccc(Cc2nc3ccccc3n2Cc2ccccc2F)cc1,18% (active)
12,Cc1nc2nc(NCc3cccc(Br)c3)[nH]n2c(=O)c1Cc1ccccc1,54% (inactive)
13,COc1ccc(/C=C/C(=O)Nc2sc3c(c2C(N)=O)CCC(C)C3)cc1OC (centres undefined),34% (active)
14,O=C(NC1CCCC1)C1CCCN(S(=O)(=O)c2ccc(-n3cnnn3)cc2)C1 (centres undefined),72% (inactive)
15,CCC(C)NC(=O)Cn1c(=O)n(Cc2ccc(C(=O)NCc3ccccc3OC)cc2)c(=O)c2ccccc21 (centres undefined),84% (inactive)
16,O=C1CCN(Cc2ccccc2)C(=S)N1,49% (active)
17,Cc1ccc(NC(=O)CCn2c(=O)c3cccn3c3ccccc32)c(Cl)c1,57% (inactive)
18,Cn1c(=O)oc2cc(S(=O)(=O)N3CCC(C(=O)N4CCN(c5ccccc5F)CC4)CC3)ccc21,80% (inactive)
19,Cc1ccccc1CN1C(=O)c2ccccc2S(=O)c2ccc(C(=O)NCc3ccco3)cc21 (centres undefined),71% (inactive)
20,CCc1ccc(NC(=O)CNC(=O)Cn2c(C)cc3ccccc3c2=O)cc1,114% (inactive)
21,Cc1cc(C)cc(NC(=O)N2CCC(N3CCN(Cc4ccccc4)C(=O)C3=O)CC2)c1,77% (inactive)
22,CCc1ccc(NC(=O)CC2C(=O)N(c3cccc(C)c3)C(=O)N2Cc2cccs2)cc1 (centres undefined),20% (active)
23,COc1ccccc1NC(=O)c1ccccc1NC(=O)c1ccccc1,20% (active)
24,Cc1ccc(Cn2c(CN3CCN(c4cccc(Cl)c4)CC3)nc3c2c(=O)n(C)c(=O)n3C)cc1,107% (inactive)

row,Structure (SMILES),survival
1,N#Cc1c(N)nc2c(c1-c1ccccc1)CCCC2,102% (inactive)
2,Cc1ccc(N2CCN(c3nc4c(S(=O)(=O)c5ccc(C)c(C)c5)nnn4c4ccccc34)CC2)c(C)c1,82% (inactive)
3,COc1ccc(-n2ncc3c(NCCCOC(C)C)ncnc32)cc1,0% (active)
4,CCC(CC)c1nc2ccccc2c(=O)[nH]1,98% (inactive)
5,CCOC(=O)c1ccc(NC(=O)Cc2ccc(-n3c(CC)nc4cccnc43)cc2)cc1,68% (inactive)
6,CC(O)c1nc2ccccc2n1Cc1ccccc1 (centres undefined),57% (inactive)
7,COc1ccc(N(CC(C)C)S(=O)(=O)c2nnc(NC(=O)c3ccco3)s2)cc1,41% (active)
8,Cc1cccc(OCC(=O)Nc2ccccc2OCc2cc(=O)n3cc(C)ccc3n2)c1,94% (inactive)
9,COc1ccccc1-c1nc(S(=O)(=O)c2ccccc2)c(N2CCC(C)CC2)o1,19% (active)
10,Cc1nnc(NC(=O)CSc2nccn2-c2ccc(Cl)cc2)s1,104% (inactive)
11,COc1ccc(NC(=O)c2sc3nc[nH]c(=O)c3c2C)cc1,75% (inactive)
12,COc1cccc(CN2C(=O)c3ccccc3Sc3ccc(C(=O)N(C)Cc4ccccc4)cc32)c1,79% (inactive)
13,COc1ccc2nc(NC(=O)c3nc(SCc4cccc(C)c4)ncc3Cl)sc2c1,37% (active)
14,COc1ccc(C(=O)Nc2cccc(OCc3cc(=O)n4c5c(sc4n3)CCCC5)c2)cc1,55% (inactive)
15,Cc1ccc(NC(=O)COc2ccc3oc4c(c3c2)CCCC4)c(C)c1,88% (inactive)
16,Cc1c(CCNS(=O)(=O)c2ccccc2)sc2nc(-c3ccc(Cl)cc3)nn12,6% (active)
17,CC12CN3CC(C)(CN(C1)C3(C)CSc1c[nH]c3ccccc13)C2=O (centres undefined),76% (inactive)
18,Cc1ccc(C)c(-c2ccc(=O)n(Cc3c(F)cccc3Cl)n2)c1,81% (inactive)
19,O=C(NCc1ccccc1Cl)c1ccc(Nc2nc3ccccc3n3nnnc23)cc1,84% (inactive)
20,O=S1(=O)CCC(N2C(=S)SC3CS(=O)(=O)CC32)C1 (centres undefined),96% (inactive)
21,Clc1ccccc1Nc1ncnc2c1nc1n2CCCCC1,8% (active)
22,CC(C)c1n[nH]c(=S)n1C,84% (inactive)
23,CC(=NCCCn1ccnc1)c1c(C(F)(F)F)[nH]n(-c2nc3ccccc3s2)c1=O,120% (inactive)
24,COc1ccc(N(CC(=O)Nc2cccc(Cl)c2C)S(=O)(=O)c2c(C)nn(C)c2C)cc1,62% (inactive)

row,Structure (SMILES),survival
1,O=C(c1ccc(Cl)cc1)N1CCC(c2nc3ccccc3o2)CC1,79% (inactive)
2,Cc1ccccc1NC(=O)Cn1c(SCC(=O)Nc2ccc(F)cc2)nc2ccccc21,95% (inactive)
3,N#C/C(=C/c1ccc(-c2cccc(C(F)(F)F)c2)o1)C(=O)OC1CCCCC1,82% (inactive)
4,Cc1ccc(S(=O)(=O)c2cn(CC(=O)Nc3ccc4c(c3)OCO4)c3ccc(F)cc3c2=O)cc1,69% (inactive)
5,COc1cccc(C2C(C(=O)Nc3ccccc3)=C(C)Nc3nc(-c4ccccc4)nn32)c1 (centres undefined),57% (active)
6,CCNS(=O)(=O)c1ccc(NC(=O)CSc2nc(-c3ccco3)cc(C(F)(F)F)n2)cc1,36% (active)
7,Cc1ccc(C)c(NC(=O)CN(C)S(=O)(=O)c2cccc3cccnc23)c1,85% (inactive)
8,COc1ccc(S(=O)(=O)N2CCC(c3ccncc3)CC2)cc1Cl,124% (inactive)
9,Cc1csc2nc(COC(=O)c3ccccc3NC(=O)c3cccc(Br)c3)cc(=O)n12,87% (inactive)
10,O=C(Nc1ccc(Cl)cc1Cl)c1cc(S(=O)(=O)N2CCCCCC2)ccc1F,76% (inactive)
11,Cc1cccc(NS(=O)(=O)c2nnc(NC(=O)C3CCCCC3)s2)c1,34% (active)
12,COc1ccccc1CCNC(=O)C(=O)NCC(c1ccco1)S(=O)(=O)c1ccccc1 (centres undefined),77% (inactive)
13,Cc1ccc(-n2ncc(C(=O)NCCN3CCc4ccccc4C3)c2C2CCN(C(=O)OC(C)(C)C)CC2)c(C)c1,64% (inactive)
14,COc1ccc(NC(=O)CSc2c3c(nc4ccccc24)CCC3)c(OC)c1,110% (inactive)
15,Cc1ccc(CSc2nnc(-n3c(=O)c(C#N)cc4c(=O)n5cccc(C)c5nc43)s2)cc1,101% (inactive)
16,CCSc1ccccc1C(=O)N1CCN(c2nc3ccccc3s2)CC1,92% (inactive)
17,CC(=O)Nc1ccc(S(=O)(=O)N2CCC(c3nnnn3-c3ccccc3)CC2)cc1,76% (inactive)
18,Cc1oc(-c2ccccc2F)nc1CS(=O)(=O)CC(=O)N1CCN(c2ccccc2)CC1,77% (inactive)
19,COc1cc2c(-c3ccccc3O)nc3c(c(C)nn3-c3ccccc3)c2cc1OC,68% (inactive)
20,CCc1ccc(C2Sc3ccccc3NC3=C2C(=O)c2ccccc23)cc1 (centres undefined),104% (inactive)
21,CCOCCCn1c(=N)c(S(=O)(=O)c2ccccc2)cc2c(=O)n3cc(C)ccc3nc21,88% (inactive)
22,Cc1ccc(CN(C(=O)COc2ccccc2Cl)c2ccccn2)o1,59% (inactive)
